69 compounds from paper PMC4552634, “A New Set of Chemical Starting Points with Plasmodium falciparum Transmission-Blocking Potential for Antimalarial Drug Discovery” (PLoS ONE, 2015) can be followed below.

In all, about 13,000 compounds went through this assay and about 3,200 (25%) showed an effect of 50% or more. The list shows a part of the results.

The test deals with P. falciparum stage V gametocytes. On the set-up: BacTiter-Glo ATP luminescence viability of purified stage V gametocytes in 384-well plates, per cent inhibition versus DMSO. The following applies: 48 h, 5 µM; inhibitor.
In general, % Inhibition refers to the change of the read-out against control, counted positive when it falls. Turning to `Cc1ccc(Nc2nc(N)c3ccccc3n2)cc1.Cl` [TCMDC-123638], the “% Inhibition” value is reported as 30.09%. With `COc1ccc2nccc([C@@H](O)CN3CCC(NC(=O)c4cccc(C(=O)c5ccccc5)c4)CC3)c2c1` [TCMDC-141283] the figure was -43.58%.

In the case of `CCC1CN2CCc3c([nH]c4ccccc34)C2CC1CC1=NCCc2c1[nH]c1ccccc21` (stereo not drawn) [TCMDC-141998], the “% Inhibition” value came to 9.363%.

Consider `COc1cc2nc(NCCN3CCOCC3)n3nc(-c4ccccc4)nc3c2cc1OC` [TCMDC-124407], for which the “% Inhibition” value is listed as -12.35%.

Take `CC(C)N1CCC(N(Cc2ccc(-c3ccc(C(F)(F)F)cc3)cc2)C(=O)CCCn2c(CCc3cccc(F)c3F)nc(=O)c3ccccc32)CC1` [TCMDC-141316]: the “% Inhibition” value turned out to be 88.07%. `CCN(CC)CCN(Cc1ccc(-c2ccc(C(F)(F)F)cc2)cc1)C(=O)c1c[nH]c2ccc(Br)cc12` [TCMDC-141557]: the “% Inhibition” value is 106.7%. Take `Cc1cccc2nc(-c3ccc(-c4ccc(CN5CCC(N)C5)cc4)s3)[nH]c12.O=C(O)C(F)(F)F` (stereo not drawn) [TCMDC-133862]: the “% Inhibition” value is given as 94.82%. With `N#CC(c1ccc(Cl)cc1)c1ccc2c(C(F)(F)F)cc(C(F)(F)F)nc2n1` (stereo not drawn) [TCMDC-124176] the figure was 9.763%. As to `CCCN1CCc2c(sc3nc(SCC(=O)Nc4ccc(C)cc4)n(-c4ccc(C)cc4)c(=O)c23)C1` [TCMDC-125451], the “% Inhibition” value worked out at 5.583%.

In the case of `COc1cccc(C2CCN(CCN3CCC(NC(=O)c4ccc(-c5ccc(Cl)cc5)cc4)CC3)CC2)c1` [TCMDC-138833], the “% Inhibition” value was -13.87%.

On to `CNCc1cccc2[nH]c(-c3ccc(Cc4cc(Cl)ccc4OCC(C)C)o3)nc12` [TCMDC-137044], for which the “% Inhibition” value was determined as 60.59%. With `CCc1cc(COc2ccc(CNCCC(C)C)cc2I)c(OCc2ccccc2)c(COc2ccc(CNCCC(C)C)cc2I)c1` [TCMDC-137255] the figure was 104.7%. With `Cc1cc(C=C2SC(=Nc3ccccc3)N(C3CCCC3)C2=O)c(C)n1-c1ccc(Cl)cc1` [TCMDC-125698] the figure was -5.321%. On to `COc1cccc2c(NCc3ccccc3)nc(NCCCN3CCCCC3C)nc12` (stereo not drawn) [TCMDC-137782], for which the “% Inhibition” value turned out to be 79.04%.

As for `COc1ccc2nccc(NC(=O)C3CCC(NCc4cnc(SC)c([N+](=O)[O-])c4)CC3)c2n1` (stereo not drawn) [TCMDC-131238], the “% Inhibition” value was found to be 93.77%.

`OC(CN1c2ccccc2Sc2ccccc21)CN(C1CCCCC1)C1CCCCC1` (stereo not drawn) [TCMDC-125553]: the “% Inhibition” value is given as 51.78%. For the compound `COc1ccc(CNCc2ccccc2)cc1-c1ccc(OC)c(S(=O)(=O)NCCN2CCCC2)c1` [TCMDC-132250], the “% Inhibition” value was 31.04%. With `COc1ccc2c(c1)CCN(CCN1CCC(CNC(=O)c3ccc(-c4ccc(C#N)cc4)cc3)CC1)C2` [TCMDC-138881] the figure was -33.61%; with `COc1ccc(Cc2c(Cl)nc3nc(N)nc(N)c3c2C)cc1` [TCMDC-138055], 17.08%.

Turning to `CCNS(=O)(=O)c1ccc(Oc2ccc([N+](=O)[O-])cc2)cc1` [TCMDC-137451], the “% Inhibition” value is recorded as -0.3916%. The value for `CC(C)c1ccc(CN2CCCCC(NC(=O)c3cc(-c4ccccc4Cl)cs3)C2)cc1` (stereo not drawn) [TCMDC-134464] was -27.61%. `CN1CCN(c2ccc(Nc3c(C(N)=O)cnc4cc(-c5ccoc5)ccc34)cc2C(F)(F)F)CC1.Cl` [TCMDC-135443]: the “% Inhibition” value turned out to be 2.768%.

`CC(C)(C)NCc1cc(Nc2ccnc3cc(Cl)ccc23)ccc1F` [TCMDC-135909]: the “% Inhibition” value is recorded as -17.74%. The value for `Cc1[nH]c(C)c(-c2ccc(C(=O)c3ccc(Cl)cc3)cc2)c(=O)c1Cl` [TCMDC-137413] was 70.39%; that for `COc1ccc(C2CCN(CCCCNC(=O)c3ccc(NC(=O)c4ccc(Cl)cc4)cc3)CC2)cc1Cl` [TCMDC-138366] was 81.78%. On to `Oc1cc(Nc2ccnc3cc(I)ccc23)ccc1F` [TCMDC-138379], for which the “% Inhibition” value is -46.78%. Take `Cc1cc(N[C@@H](Cc2ccccc2)C(=O)NCCc2ccccc2)nc(NCCc2ccc(F)cc2)n1` [TCMDC-134867]: the “% Inhibition” value is 49.67%. With `CC(C)N(Cc1cnc2nc(N)nc(N)c2n1)c1ccc(Cl)c(Cl)c1` [TCMDC-137675] the figure was 8.837%; with `COc1cccc2[nH]c(NCCCNCc3cc(Br)cc(Br)c3)nc12` [TCMDC-139984], 1.75%.

Consider `CC(C)CCN1CCC(Oc2cccc(NC(=O)c3ccc(C(F)(F)F)cc3)c2)CC1` [TCMDC-133738], for which the “% Inhibition” value is listed as 13.2%. The value for `Cc1cc2c(cc1C(F)(F)F)N(C(=O)Nc1cc(C(=O)NC3CCN(Cc4ccccc4)C3)cc(C(F)(F)F)c1)CC2` (stereo not drawn) [TCMDC-139921] was 12.41%; that for `O=C(NCc1cccc(F)c1)Nc1ccc(-c2ccc(-c3nc4ccc(C(F)(F)F)cc4[nH]3)cc2)cc1` [TCMDC-133287] was -9.31%. The value for `O=C(/C=C/c1cccc(OC(F)(F)F)c1)NCCCCCN1CCC(c2c[nH]c3ccccc23)CC1` [TCMDC-139190] was -40.78%. With `O=C(Nc1cccc(-c2ccc(CN3CCC(O)CC3)cc2)c1)c1ccc(Cl)cc1` [TCMDC-132633] the figure was -6.492%; with `O=c1cc(NCCCNCc2cc(Br)ccc2F)[nH]c2ccccc12` [TCMDC-139424], -33.84%.

As for `CCN(CCCN1CCCCC1)c1cc(C)nc(Nc2ccc(C)cc2)n1` [TCMDC-132427], the “% Inhibition” value is -21.39%. The value for `O=C(Nc1ccc(-c2csc(-c3nc4ccccc4[nH]3)c2)cc1)Nc1ccc(Cl)c(Cl)c1` [TCMDC-133271] was -42.33%; that for `Cc1cnc(NCC2CCCCC2)nc1NCC(=O)Nc1ccccc1` [TCMDC-134753] was -41.32%. The value for `O=C(Nc1cccc(CN2CCCN(Cc3ccc4c(c3)OCO4)CC2)c1)c1ccc2ccccc2c1` [TCMDC-141852] was -18.83%. With `COC(=O)c1ccc2nc(-c3cc(-c4cccc(-c5ccccc5)c4)cnc3N)[nH]c2c1` [TCMDC-135320] the figure was -16.97%; with `CCCCC(=O)N(CCOC)Cc1ccc(-c2ccc(CNCCC)cn2)cc1` [TCMDC-141536], 72.35%; with `N=C(N)c1cc(Cl)cc(NC(=O)Nc2cc(Cl)cc(C(=N)N)c2)c1` [TCMDC-124110], -2.183%. Regarding `C=CCc1ccc(C2CCN(CCCCNC(=O)c3ccc(NC(=O)c4ccc(Cl)cc4)cc3)CC2)cc1` [TCMDC-138355], the “% Inhibition” value was determined as 87.45%. In the case of `COc1ccc2c(NN=Cc3cccc(C)n3)ccnc2c1` [TCMDC-142031], the “% Inhibition” value amounted to -34.06%. With `COc1cc(Nc2nccc(N3CCC(NS(=O)(=O)c4ccc(NC(C)=O)cc4)CC3)n2)cc(OC)c1OC` [TCMDC-133634] the figure was -31.03%; with `CC(C)NCc1ccc(-c2ccc(CN3CCCC(c4ccccc4)C3)cc2)c(C(=O)NCC2CCCCC2)c1` (stereo not drawn) [TCMDC-134699], 33.35%.

On to `O=C1CC(C(=O)Nc2cccc(-c3cccc(-c4nc5ccccc5[nH]4)c3)c2)c2ccccc2N1` (stereo not drawn) [TCMDC-137096], for which the “% Inhibition” value is given as 26.75%.

With `O=C(c1cccs1)N1N=C(c2cccs2)CC1c1cccc([N+](=O)[O-])c1` (stereo not drawn) [TCMDC-123688], the “% Inhibition” value came to 10.72%. The value for `CC(C)(C)c1ccc(NC(=O)c2ccc(CN3CCCN(Cc4cccc(F)c4)CC3)cc2)cc1` [TCMDC-136431] was -15.47%; that for `O=C(Cc1ccccc1)NC(c1ccc(Cl)cc1)c1ccc2cccnc2c1O` (stereo not drawn) [TCMDC-124427] was 70.3%. The value for `COc1ccccc1CCNc1ncc(F)c(N[C@@H](Cc2ccccc2)C(=O)NCCc2ccccc2)n1` [TCMDC-134948] was 4.371%; that for `CC(=O)c1cccc(Nc2nc3c(C#N)c(OCc4cc(Cl)cc(Cl)c4)ccc3[nH]2)c1` [TCMDC-133766] was -0.7844%; that for `COc1cccc(-c2cccc(CNC3CCN(CC4Cn5c(=O)ccc6ccc(F)c4c65)CC3)c2)c1` (stereo not drawn) [TCMDC-134412] was 5.028%. The value for `COc1ccc2nc(/C=C/c3cccc4ccc(C)nc34)[nH]c2c1` [TCMDC-138821] was -26.73%.

In the case of `CC(C)C[C@@H](/C=N/NC(N)=O)NC(=O)[C@H](CC(C)C)NC(=O)[C@H](CC(C)C)NC(=O)OCc1ccccc1` [TCMDC-139049], the “% Inhibition” value is reported as -49.58%. Take `O=C(Nc1cccc(-c2cccc(-c3nc4ccccc4[nH]3)c2)c1)c1ccncc1` [TCMDC-136955]: the “% Inhibition” value was 6.238%. With `O=C(NCCNc1ccnc2cc(Cl)ccc12)c1ccccc1F` [TCMDC-125232] the figure was -18.32%; with `N#Cc1ccc(-c2ccc(C(=O)NCCCCN3CCC(c4cc(Br)c5c(c4O)CCCC5)CC3)cc2)cc1` [TCMDC-135238], -99.04%. With `N=C(N)NN=CC(=O)Nc1ccc(Br)cc1` [TCMDC-137562] the figure was -7.978%; with `C[C@H](NC(=O)c1c(CN2CCC(N3CCCCC3=O)CC2)c(-c2cccs2)nc2ccccc12)C1CCCCC1` [TCMDC-141620], -63.06%; with `Cc1cccc(-c2nc3[nH]c(=O)cc(NC(=O)C(C)C)n3n2)c1` [TCMDC-125001], -2.254%.

On to `COc1ccc(CNC2Cc3ccccc3C2)cc1-c1ccc(S(=O)(=O)NCCN2CCCC2)c(F)c1` [TCMDC-132266], for which the “% Inhibition” value stood at 84.74%. With `O=c1cc(NCCCNC2CCOc3c(Cl)cc(Cl)cc32)[nH]c2ccccc12` (stereo not drawn) [TCMDC-139477] the figure was 33.79%. Take `CC1CCC(NCc2ccc3c(CNC4CCC(C)CC4)c(O)ccc3c2O)CC1` (stereo not drawn) [TCMDC-137587]: the “% Inhibition” value is listed as -63.23%. The value for `c1ccc(CNc2cc(-c3ccccn3)nc(-c3ccccn3)n2)cc1` [TCMDC-125421] was -1.689%; that for `O=C(Cc1cnc[nH]1)Nc1cccc(-c2ccc(-c3nc4ccc(F)cc4[nH]3)cc2)c1` [TCMDC-136946] was 4.671%. `CCCCNC(=O)[C@@H](NC(=O)c1ccc(O)c(-c2ccc(Cl)c(Cl)c2)c1)C(C)C` [TCMDC-140839]: the “% Inhibition” value is listed as 36.3%. The value for `CN1C(=O)C(=O)N(CCCCCON=C(N)N)C1=S` [TCMDC-139249] was 12.53%; that for `COc1ccc(CNC2CCN(C)CC2)cc1-c1ccc(S(=O)(=O)NCc2cccnc2)s1` [TCMDC-132261] was 20.62%.
